# From PubChem BioAssay (NCATS)
# Several values for one entry are separate records, joined by “and”; a condition that tells them apart may be missing. Equal entries are not always repeated. Results filed as inconclusive are left out. A call without a number means that no potency is given here. Activity calls are given as the source filed them. Unless noted, calls follow the shape of the dose curve; as a rule, active = well fitted inhibition curve with a large enough effect; inconclusive = small, poorly fitted or top-dose-only effect; inactive = no such curve, though single readings can be large or run the other way.
# What was measured:
# [1] = molecular target: Aldehyde dehydrogenase, mitochondrial (Homo sapiens) (UniProt P05091); test: qHTS for Inhibitors of the Aldehyde Dehydrogenase Family (ALDH2) Confirmatory screens (AID 2061303; active = well fitted inhibition curve with a large enough effect; title and protocol of this record describe different tests; also: nearly all actives have a fitted effect of over 45% in size; also: potency is read from the fitted curve at half-maximal effect)
# [2] = molecular target: Retinal dehydrogenase 2 (Homo sapiens) (UniProt O94788); test: qHTS for Inhibitors of the Aldehyde Dehydrogenase Family (ALDH1A2) Confirmation screens (AID 2061314); also: nearly all actives have a fitted effect of over 65% in size; also: potency is read from the fitted curve at half-maximal effect
# [3] = molecular target: Retinaldehyde dehydrogenase 3 (Homo sapiens) (UniProt P47895); test: qHTS for Inhibitors of the Aldehyde Dehydrogenase Family (ALDH1A3) Primary screen (AID 2061315)
# [4] = molecular target: Aldehyde dehydrogenase 1A1 (Homo sapiens) (UniProt P00352); test: qHTS for Inhibitors of the Aldehyde Dehydrogenase Family (ALDH1A1) Confirmatory screens (AID 2061316); also: nearly all actives have a fitted effect of over 65% in size; also: potency is read from the fitted curve at half-maximal effect
# [5] = molecular target: Retinaldehyde dehydrogenase 3 (Homo sapiens) (UniProt P47895); test: qHTS for Inhibitors of the Aldehyde Dehydrogenase Family (ALDH1A3) Confirmatory screens (AID 2061311); also: nearly all actives have a fitted effect of over 60% in size; also: potency is read from the fitted curve at half-maximal effect
# [6] = qHTS for Inhibitors of the Aldehyde Dehydrogenase Family (ALDH1A2, ALDH1A3, ALDH2, ALDH3A1) (AID 2061307); also: nearly all actives have a fitted effect of over 50% in size
smiles,measurement,setting,value
O=C(NC1CC(=O)N(c2ccccc2)C1)c1ccc(S(=O)(=O)N2CCOCC2)cc1 (stereo unspecified),Potency,[1],inactive
same,Potency,[2],inactive
O=C(NCCN1CCN(c2ccccc2)CC1)Nc1cccc(Br)c1,Potency,[1],inactive
same,Potency,[2],inactive
CCN(CC)c1ccc(NC(=O)Nc2ccc(C(C)=O)cc2)cc1,Potency,[1],inactive
same,Potency,[2],inactive
same,Potency,[3],inactive
O=C1c2ccccc2NC(c2ccc(-c3cccs3)o2)N1O (stereo unspecified),Potency,[1],11.2 µM (active)
same,Potency,[2],7.98 µM (active)
same,Potency,[3],inactive
same,Potency,[4],6.34 µM (active)
CCN1c2cc(C(=O)Nc3ccc(C#N)cc3)ccc2C(=O)N2CCCCCC21 (stereo unspecified),Potency,[1],inactive
same,Potency,[4],6.47 µM (active)
COc1ccc(C2=Nn3c(nnc3-c3ccccc3OC)SC2)c(OC)c1,Potency,[1],inactive
same,Potency,[5],inactive
same,Potency,[3],inactive
same,Potency,[4],14.2 µM (active)
COc1ccc(S(=O)(=O)N2C[C@@H](Oc3ccccc3)C[C@@H]2C(=O)N2CCOCC2)cc1,Potency,[1],inactive
same,Potency,[2],inactive
COc1cc(O)c(C(CC(=O)N2CCN(c3ccc(F)cc3)CC2)c2ccc3c(c2)OCO3)c(OC)c1 (stereo unspecified),Potency,[1],17.8 µM (active)
same,Potency,[5],12.7 µM (active)
same,Potency,[3],inactive
N#Cc1c(-c2cccc(Br)c2)no[n+]1[O-],Potency,[1],inactive
same,Potency,[2],3.57 µM (active)
same,Potency,[3],inactive
same,Potency,[4],12.7 µM (active)
[O-][n+]1onc(-c2ccccc2)c1CO,Potency,[1],inactive
same,Potency,[2],inactive
same,Potency,[3],inactive
CC(=O)Nc1sc2c(c1-c1nc3ccccc3s1)CNCC2,Potency,[1],20.1 µM (active)
same,Potency,[3],inactive
same,Potency,[4],8.96 µM (active)
CC(C)NC(=O)c1nc(-c2cccnc2)c2cnccn12,Potency,[1],inactive
same,Potency,[4],inactive
CC(C)c1ccc(NC(=O)N2CCN(c3ccc(Cl)c(Cl)c3)CC2)cc1,Potency,[1],inactive
same,Potency,[4],inactive
COc1cccc(N2CCN(c3ncnc4c3c(-c3ccccc3)cn4-c3cccc(C(F)(F)F)c3)CC2)c1,Potency,[6],inactive
Cc1csc2c1c(=O)n(O)c(=O)n2Cc1ccccc1,Potency,[6],inactive
O=C(Nc1nnc(Cc2ccccc2)s1)c1ccc(F)c(F)c1,Potency,[6],inactive
CSCc1cccc(C(=O)Nc2cccnc2)c1,Potency,[6],inactive
Nc1nc2c(s1)C(c1ccc(F)cc1Cl)CC(=O)N2 (stereo unspecified),Potency,[6],4 µM (active)
Oc1[nH]c2ccccc2c1N=NC(=S)Nc1ccc2c(c1)CCC2,Potency,[6],inactive
COc1ccc(-n2ncc3c2CCCC3NC(=O)CN(C)C)cc1 (stereo unspecified),Potency,[6],inactive
CC(C)CCn1c(O)c(N=NC(=O)c2cccnc2)c2ccccc21,Potency,[6],inactive
CC(=O)Nc1ccc(NC(=O)c2cc(=O)c3ccccc3o2)cc1,Potency,[6],inactive
NCC(=O)Nc1ccc2c(c1)Oc1cc(NC(=O)CN)ccc1C21OC(=O)c2ccccc21,Potency,[6],inactive
COc1ccc(OC)c(NC(=O)c2cccc(Nc3ncccn3)c2)c1,Potency,[6],inactive
COc1ccccc1C(=O)Nc1nc2nc(C)cc(=O)n2[nH]1,Potency,[6],inactive
Cc1noc(C)c1-c1cncc(C(=O)NCc2cccnc2)c1,Potency,[6],inactive
N#Cc1ccc(C(=O)Nc2nnc(C3=COCCO3)o2)cc1,Potency,[6],inactive
Cc1cnc(Cl)nc1NCc1ccc(-n2ccnn2)cc1,Potency,[6],inactive
CCOC(=O)OC(C)OC(=O)c1csc(-n2[nH]c(-c3ccc(F)c(F)c3)cc2=O)n1 (stereo unspecified),Potency,[6],inactive
CN(C)CC(=O)NC1CCCc2c1cnn2-c1ccc(OCCOCCOCCNC(=O)OC(C)(C)C)cc1 (stereo unspecified),Potency,[6],inactive
Cc1ccn2c(=O)c(C(=O)NC(C)c3ccccc3)c(O)nc2c1 (stereo unspecified),Potency,[6],inactive
Cc1c2c(=O)n(-c3ccccc3)[nH]c2cc(=O)n1Cc1ccccn1,Potency,[6],inactive
N[C@H](Cc1cscn1)C(=O)Nc1cccc(-c2nn3c(=O)cc(N4CCNCC4)nc3s2)c1,Potency,[6],inactive
CCOc1ccc(NCC(=O)Nc2ccc(Cl)cc2C)cc1,Potency,[6],2.25 µM (active) and 7.94 µM (active)
Cc1c(P(=S)(c2ccccc2)c2ccccc2)[n+]2ccccc2n1C/C=C/c1ccc(C(F)(F)F)cc1,Potency,[6],7.94 µM (active)
c1cc(NC2CNC2)nc(-c2cnc3ccccn23)c1,Potency,[6],inactive
O=C(Nc1ccc2oc(-c3cccnc3)nc2c1)c1ccc(-c2ccccc2)o1,Potency,[6],inactive
c1ccc(CCN(Cc2ccccc2)C2CCN(C3CCCCC3)CC2)cc1,Potency,[6],7.94 µM (active)
Cc1cccc(NC(=O)c2nc(C)n(-c3ccc(F)cc3)n2)n1,Potency,[6],inactive
C#CCOC(=O)NCCCC[C@H](N)C(=O)O,Potency,[6],inactive
COc1ccc(CCNC(=O)c2ccc3nnc(-c4ccc([S+](C)(=O)[O-])cc4)n3c2)cc1,Potency,[6],inactive
N#CC1CCN(c2nc(Br)cs2)CC1,Potency,[6],inactive
COc1c(F)cc2[nH]c(C(=O)O)cc2c1F,Potency,[6],inactive
